Source: PubChem (several laboratories)
Rows were chosen to be rich in hits. Some 2.3% of all compounds tested hit in one or more screens of this group.
Cardio protect = modulators protecting cardiomyocytes from myocardial damage; H9c2 cardiomyocytes, H2O2 injury protection, ATPLite, 2 h; protection from H2O2 cell death, % at 20 µM; 360,000 tested, 0.63% active; AID 588492;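 active = compounds giving at least 50% protection of heart cells from peroxide-induced death in the single-dose screen, raw or plate-pattern-corrected value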
aDG glyco up = alpha-DG glycosylation activation. activation, % at 10 µM. 360,000 tested, 0.22% active. Pro5-aDG cells, alpha-DG glycosylation AlphaScreen (IIH6); 0% Pro5, 100% B10-LARGE cell signal;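 active = activation of at least 8% versus controls, or a plate z-score of at least 8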;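 note: Pro5 are CHO cells carrying HIG-tagged alpha-DG that lacks glycosylation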
FAS TE block = inhibitors of human fatty acid synthase thioesterase domain; inhibition, % at 15 µM; recombinant FAS-TE, OMFH fluorogenic substrate, fluorescence endpoint; 360,000 tested, 0.67% active; P49327;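 active = compounds whose normalised, plate-corrected inhibition of enzyme fluorescence in the single-dose primary screen is 50% or more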
MIN6 prolif = MIN6 beta-cell proliferation induction; proliferation, % at 10 µM; 330,000 tested, 0.29% active; MIN6 cells proliferation, ATPlite luminescence, 48 h; cells starved in 0.2% serum; 100% = growth in 10% serum;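 active = compounds whose signal lies at least 3.5 SD above the mean of all wells on their plate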
H9c2 TAG inh = reduces triacylglycerol accumulation in H9c2 cells. Nile Red lipid (TAG) fluorescence; cells loaded with 200 µM oleic acid. inhibition, % at 12.5 µM. 230,000 tested, 0.66% active. AID 651582;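 active = pattern-corrected inhibition of lipid staining of at least 50% with the nuclear-stain viability signal not falling by more than 50%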
m-calpain inh = inhibitors of pig calpain II; purified calpain II, fluorogenic peptide substrate, 30 min; inhibition, % at 16 µM; 220,000 tested, 0.37% active; AID 1236;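 active = inhibition above about 50%, limit read from the data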
Each line names hits and unclear results; the compound was inactive in the other large screens.

C[C@@H]1CN([C@@H](C)CO)C(=O)c2cc(NC(=O)Nc3cccc4ccccc34)ccc2O[C@@H](C)CCCCO[C@H]1CN(C)C(=O)c1ccccc1	none (no result: MIN6 prolif, m-calpain inh)
N#Cc1c2ccc(OCC(N)=O)cc2n2ccccc12	MIN6 prolif 8.1
CCNC(=O)C1CCCN(C(=O)C(c2ccccc2)c2ccccc2)CC1 (centres undefined)	none (no result: MIN6 prolif, m-calpain inh)
Cc1ccc(-c2cc(NC(=O)CCl)n(-c3ccccc3)n2)cc1	none
CCN(CC)CCNc1ccc(C)c2sc3ccc(O)cc3c(=O)c12	H9c2 TAG inh 59 (no result: MIN6 prolif, m-calpain inh)
CC(C)NC(=O)N(C)C[C@H]1OCCCC[C@@H](C)Oc2ccc(NC(=O)C3CCCCC3)cc2C(=O)N([C@H](C)CO)C[C@@H]1C	none (no result: MIN6 prolif, m-calpain inh)
CC(C)Oc1ccc(CCC(=O)N/N=C/c2ccc3c(c2)OCO3)cc1	none (no result: H9c2 TAG inh, m-calpain inh)
Cc1ccc(NC(=O)CN(C)C(=O)CCCN2C(=O)c3ccccc3C2=O)cc1	m-calpain inh 60
Cn1cnc([N+](=O)[O-])c1S(=O)(=O)Oc1ccc(Cl)cc1	FAS TE block 52 (no result: MIN6 prolif, m-calpain inh)
COC(=O)[C@]12CCCCC=C1N(Cc1ccco1)C(=O)[C@H](CC(=O)N1CCN(C(=O)C3CC3)CC1)C2	none (no result: Cardio protect, MIN6 prolif, H9c2 TAG inh, m-calpain inh)
CC1Cc2ccccc2N1C(=S)NC(=O)c1ccco1 (centres undefined)	m-calpain inh 52.2
O=C(Nc1ccc2oc(-c3cccnc3)nc2c1)c1ccc([N+](=O)[O-])o1	H9c2 TAG inh 74.7 (no result: MIN6 prolif)
Oc1ccc(/C=N/N=C(c2ccccc2)c2ccccc2)c(O)c1O	Cardio protect 85.4 (no result: MIN6 prolif)
Cc1cc2c(C)cc(=O)[nH]c2cc1NC(=O)CCl	none
CC(C)CC1NC(=O)c2cccnc2-n2c1nc1cc(F)ccc1c2=O (centres undefined)	none (no result: MIN6 prolif, m-calpain inh)
O=C(NN=Cc1ccc(O)c(O)c1)c1ccccc1	none (no result: MIN6 prolif, H9c2 TAG inh, m-calpain inh)
O=C(N/N=C/c1ccccc1O)C1CC(=O)N(c2ccc(Cl)cc2)C1 (centres undefined)	Cardio protect 55.1 (no result: m-calpain inh)
O=C(N/N=C/c1cn(-c2ccccc2)nc1-c1cccnc1)c1cccnc1	Cardio protect 52
COc1ccc(-c2cc(NC=O)c3ncc(-c4cccc(C(C)=O)c4)n3c2)cc1	Cardio protect 64.8 (no result: MIN6 prolif, m-calpain inh)
O=C1C=C(N(CCO)Cc2ccccc2)c2ccccc2C1=O	aDG glyco up 14 (no result: MIN6 prolif)
COC(=O)[C@@]1(Sc2ccc(OC)cc2)CC(=O)N[C@@H]1c1ccccc1	none (no result: Cardio protect, MIN6 prolif, H9c2 TAG inh, m-calpain inh)
O=C1/C(=C/c2ccc(O)c(O)c2)SC(=S)N1Nc1ccccc1	none (no result: MIN6 prolif)
COc1ccc(O)c(/C=N/NC(=O)c2ccc(CSc3nc(C)cc(C)n3)cc2)c1	Cardio protect 57
Cn1cnc([N+](=O)[O-])c1S(=O)(=O)Oc1cccc2ccccc12	FAS TE block 66 (no result: MIN6 prolif, m-calpain inh)
O=C(CCc1ccc(O)c(O)c1)N/N=C/c1ccc2c(c1)OCO2	Cardio protect 87 (no result: m-calpain inh)
COC(=O)Oc1ccc(/C=C/C(=O)OC(C)C)cc1OC(=O)OC	Cardio protect 54 (no result: H9c2 TAG inh)
CC(C)C[C@H](NC(=O)c1nc[nH]c1C(=O)NCCCCCNC(=O)OC(C)(C)C)C(=O)OC(C)(C)C	m-calpain inh 51
Cn1c(=O)c2c(nc(NCC3CCCC(CN)C3)n2Cc2ccc(Cl)cc2Cl)n(C)c1=O (centres undefined)	none (no result: H9c2 TAG inh, m-calpain inh)
COc1cc(-c2nc(C(=O)NC3CCN(Cc4ccccc4)CC3)cc3c2[nH]c2ccccc23)cc(OC)c1OC	FAS TE block 77 (no result: H9c2 TAG inh, m-calpain inh)
CN(CC(=O)Nc1c(Cl)cccc1Cl)C(=O)CCCN1C(=O)c2ccccc2C1=O	none
CN1C[C@@H]2C(c3ccc(Cl)nc3)C3(c4ccc(C#N)cc4)CC2(C3)[C@H]1c1ccccc1 (some centres undefined)	none
COc1ccc(NC(C)c2cc(Cl)ccc2O)cc1 (centres undefined)	m-calpain inh 50.2
CCOC(=O)c1sc(NC(=O)c2sccc2C)cc1C	H9c2 TAG inh 50.7
Cn1cccc1CN1CCC[C@]2(N[C@H](c3ccc(C(F)(F)F)cc3)[C@@H]3C(=O)N(Cc4ccccc4)C(=O)[C@@H]32)C1=O	none (no result: MIN6 prolif, m-calpain inh)
O=C(N/N=C/c1cn(-c2ccccc2)nc1-c1cccnc1)c1ccc(F)cc1	Cardio protect 71
COc1cc(/C=N/NC(=O)c2ccncc2)ccc1OCC(=O)Nc1ccc(C)c(C)c1	Cardio protect 52 (no result: H9c2 TAG inh, m-calpain inh)
O=C(Nc1ccc2c(c1)OCCO2)c1cc2sccc2n1Cc1ccc(F)cc1	none
Nc1ccc2c(c1)[nH]c(=O)c1ccccc12	Cardio protect 68 (no result: MIN6 prolif, m-calpain inh)
C[C@H](CO)N1C[C@H](C)[C@@H](CN(C)C(=O)Nc2ccc(F)cc2)Oc2ccc(NS(C)(=O)=O)cc2C1=O	none (no result: m-calpain inh)
CCOc1ccc(-c2cccc(NS(=O)(=O)c3ccccc3[N+](=O)[O-])c2)nn1	none (no result: m-calpain inh)
COc1ccc(-c2csc3nc[nH]c(=O)c23)cc1OC	none (no result: H9c2 TAG inh, m-calpain inh)
CCS(=O)(=O)NCC(c1cccnc1)N1CCN(c2ccc(OC)cc2)CC1 (centres undefined)	m-calpain inh 63 (no result: H9c2 TAG inh)
Cc1nc(-c2ccccc2)cc(N2CCCC2)n1	none (no result: H9c2 TAG inh)
CCCCc1ccc(NC(=O)C2CCCO2)cc1 (centres undefined)	m-calpain inh 53
CC(OC(=O)Cc1n[nH]c(=O)c2ccccc12)C(=O)Nc1ccc(F)cc1 (centres undefined)	Cardio protect 59 (no result: m-calpain inh)
CC(C)[C@H](NC(=O)OC(C)(C)C)c1cc(C(=O)NC2CC2)c(N)s1	none (no result: Cardio protect, FAS TE block, MIN6 prolif, H9c2 TAG inh, m-calpain inh)
COc1ccccc1NC(=O)COc1ccc(/C=N/n2cnnc2)cc1OC	none (no result: H9c2 TAG inh)
COc1cc(/C=N/NC(=O)c2ccncc2)ccc1OCC(=O)Nc1cccc([N+](=O)[O-])c1	none (no result: H9c2 TAG inh, m-calpain inh)
N#Cc1c(N)[nH]c2ccc(Sc3ccccc3)cc12	H9c2 TAG inh 54.4 (no result: MIN6 prolif, m-calpain inh)
CC(Nc1ccccc1)c1cc(Cl)ccc1O (centres undefined)	none
COc1ccc(C(=O)C=CNNC(=O)c2ccc(Cl)cc2)cc1	none (no result: m-calpain inh)
O=Nc1c(-c2c(O)[nH]c3cc(Br)ccc23)[nH]c2ccccc12	H9c2 TAG inh 83.6 (no result: m-calpain inh)
CC(=O)Nc1ccc(NC(=O)COC(=O)CCNS(=O)(=O)c2c(Cl)cccc2Cl)cc1	none (no result: m-calpain inh)
CC(=O)c1nn(-c2ccc(C(F)(F)F)cc2)c(=O)[nH]c1=O	none (no result: H9c2 TAG inh, m-calpain inh)
O=S(=O)(Nc1cccc(-n2cnnn2)c1)c1ccc(F)cc1	none (no result: m-calpain inh)
O=C(COc1cccc2c1CCNC2=O)Nc1ccc(Cl)cc1	Cardio protect 64 (no result: m-calpain inh)
O=C(COC(=O)Cn1cnc2ccccc21)Nc1cccc([N+](=O)[O-])c1	none
CC(C)Cn1c(-c2ccc(Br)cc2)c[nH]c1=S	m-calpain inh 75.5
CN(C(=O)COc1ncnc2ccc(Br)cc12)C1CCCCC1	none (no result: MIN6 prolif, m-calpain inh)
COc1cc2c(cc1NC(=O)CN1C(=O)NC3(CCc4ccccc43)C1=O)oc1ccccc12 (centres undefined)	FAS TE block 55, H9c2 TAG inh 55
CC1Cc2ccccc2N1C(=O)CSc1nc2c(c(=O)n(C)c(=O)n2C)n1Cc1ccc(F)cc1 (centres undefined)	Cardio protect 50 (no result: m-calpain inh)
O=C(N/N=C/c1cn(-c2ccccc2)nc1-c1cccs1)c1ccccc1F	Cardio protect 76 (no result: H9c2 TAG inh)
CC1=CC(C)(C)Nc2ccc(OC(=O)CCN3C(=O)c4ccccc4C3=O)cc21	H9c2 TAG inh 54
CC1CC(C)CN(C(=O)c2ccc3c(c2NCCO)C(=O)c2ccccc2C3=O)C1 (centres undefined)	H9c2 TAG inh 127.0
CC(C)Cc1nc2oc3c(NCC4CCCO4)ncnc3c2c2c1CCC2 (centres undefined)	Cardio protect 73 (no result: H9c2 TAG inh)
COC(=O)c1ccc2c(=O)n(Cc3ccco3)c(SCC(=O)Nc3ccc(C)c(Cl)c3)nc2c1	none (no result: H9c2 TAG inh)
COc1ccccc1Cc1c(-c2ccco2)nc2ccc(C)cn12	none (no result: MIN6 prolif, H9c2 TAG inh, m-calpain inh)
CC1CCCCC12NC(=O)N(CC(=O)OCc1ccc(Br)cc1)C2=O (centres undefined)	none (no result: m-calpain inh)
